The panel holds about 83,000 compounds, 20% with a hit somewhere; the sample as a whole holds those more often.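 Each cell line was grown in a 96-well plate and treated with one concentration of compound for 48 hours. Values below 10 were considered active.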 Calls of active or inactive are those of the source.
Key:
Experiment in all cases: NCI-60 one-dose screen, 48 h (100 = growth as untreated, 0 = no growth, -100 = all killed)
Settings in all cases: 10 µM unless noted
HCT-15 colon = test system: HCT-15 colon
HT29 colon = test system: HT29 colon
SNB-75 CNS = test system: SNB-75 CNS
SNB-19 CNS = test system: SNB-19 CNS
U251 CNS = test system: U251 CNS
PC-3 prostate = test system: PC-3 prostate
SK-MEL-5 melanoma = test system: SK-MEL-5 melanoma
UACC-62 melanoma = test system: UACC-62 melanoma
LOX IMVI melanoma = test system: LOX IMVI melanoma
SK-MEL-28 melanoma = test system: SK-MEL-28 melanoma

Measured: growth

Cc1ccc(CC(=O)O)c(C)c1
inactive: HCT-15 colon 103% | HT29 colon 97.2% | SNB-75 CNS 92.1% | SNB-19 CNS 102% | U251 CNS 99.3% | PC-3 prostate 98.3% | SK-MEL-5 melanoma 106% | UACC-62 melanoma 98.8% | LOX IMVI melanoma 98% | SK-MEL-28 melanoma 113%

O=C(Nc1ccc(-n2cc(-c3ccncc3)c(-c3ccc(Cl)c(O)c3)n2)cc1)c1ccc(Cl)c(C(F)(F)F)c1
inactive: SNB-19 CNS 32.5%
active: HCT-15 colon -28% | HT29 colon -86.3% | SNB-75 CNS -48.6% | U251 CNS -49.1% | PC-3 prostate -19.9% | SK-MEL-5 melanoma -97.5% | UACC-62 melanoma -3.14% | LOX IMVI melanoma -5.19%

COc1cc2c(cc1OC)C(Cc1cc(OC)c(OC)cc1[N+](=O)[O-])=NCC2
inactive: HCT-15 colon 95.8% | HT29 colon 50.9% | SNB-75 CNS 88.2% | SNB-19 CNS 94.3% | U251 CNS 77.4% | PC-3 prostate 69.2% | SK-MEL-5 melanoma 93.6% | UACC-62 melanoma 83.7% | LOX IMVI melanoma 75.1%

CC(O)c1cc[cH-]c1.[Fe+2].c1cc[cH-]c1 (stereo not drawn)
inactive: HCT-15 colon 95.3% | HT29 colon 110% | SNB-75 CNS 92% | SNB-19 CNS 105% | U251 CNS 98.2% | PC-3 prostate 98.2% | SK-MEL-5 melanoma 98.2% | UACC-62 melanoma 108% | LOX IMVI melanoma 126%

COC1=CC(c2ccc[nH]2)=N/C1=C\c1[nH]c(C)c(C(=O)CCCCC(=O)NC(C)(C)C)c1C
inactive: SNB-75 CNS 41.5% | SNB-19 CNS 70.1% | U251 CNS 22% | SK-MEL-5 melanoma 50.8% | UACC-62 melanoma 69.1%
active: HCT-15 colon -31.8% | HT29 colon 3.41% | PC-3 prostate -31.3% | LOX IMVI melanoma -34.4%

COc1ccc(-c2nc(SCC(C)C)nc(Nc3ccccc3)c2C#N)cc1
inactive: HCT-15 colon 83.4% | HT29 colon 78.9% | SNB-75 CNS 89% | SNB-19 CNS 81.3% | U251 CNS 50.5% | PC-3 prostate 86.9% | SK-MEL-5 melanoma 96.7% | UACC-62 melanoma 88.1% | LOX IMVI melanoma 80.1% | SK-MEL-28 melanoma 112%

NC(=O)c1c(Nc2ccccc2)nn2cc(-c3nc4ccccc4s3)c(N)nc12
inactive: HCT-15 colon 101% | HT29 colon 103% | SNB-75 CNS 88.9% | SNB-19 CNS 92.7% | U251 CNS 101% | PC-3 prostate 91.4% | SK-MEL-5 melanoma 97.3% | UACC-62 melanoma 97.3% | LOX IMVI melanoma 94% | SK-MEL-28 melanoma 113%

COc1cc(/C(=C2/O[C@@H]([C@H]3COC(C)(C)O3)[C@H]3OC(C)(C)O[C@@H]23)c2ccc3c(c2)OCO3)cc(OC)c1OC
inactive: HCT-15 colon 91.3% | HT29 colon 68.4% | SNB-75 CNS 51.8% | SNB-19 CNS 75.7% | U251 CNS 47.1% | PC-3 prostate 82.9% | SK-MEL-5 melanoma 71.2% | UACC-62 melanoma 76.1% | LOX IMVI melanoma 47%

CCOC(=O)C1=NN(c2ccccc2)C2=NC(=O)/C(=C\c3cn(-c4ccccc4)nc3-c3cc4ccccc4o3)C(=O)N12
inactive: HCT-15 colon 101% | HT29 colon 98% | SNB-75 CNS 94.7% | SNB-19 CNS 89.5% | U251 CNS 99.4% | PC-3 prostate 88.2% | SK-MEL-5 melanoma 94.3% | UACC-62 melanoma 82.3% | LOX IMVI melanoma 95.9% | SK-MEL-28 melanoma 110%

Cc1c(C(N)=O)sc2c1c(=O)n(Cc1ccccc1)c1nnc(S(C)(=O)=O)n21
inactive: HCT-15 colon 96.1% | HT29 colon 88.2% | SNB-75 CNS 94.4% | SNB-19 CNS 93.2% | U251 CNS 98.7% | PC-3 prostate 47.8% | SK-MEL-5 melanoma 74.8% | UACC-62 melanoma 78.1% | LOX IMVI melanoma 81.2%

CC[C@H](Nc1ncnc2nc[nH]c12)c1nc2cccc(NCc3ccc(C(=O)NO)nc3)c2c(=O)n1-c1ccccc1
inactive: HCT-15 colon 97.1% | HT29 colon 66.6% | SNB-19 CNS 26% | U251 CNS 23.6% | PC-3 prostate 23% | SK-MEL-5 melanoma 80.2% | UACC-62 melanoma 20.5%
active: SNB-75 CNS 5.43%

Cc1nnc(/N=C2\NC(=O)/C(=C/C=C/c3ccccc3)S2)s1
inactive: HCT-15 colon 37% | HT29 colon 92.8% | SNB-75 CNS 66.5% | SNB-19 CNS 53.7% | U251 CNS 49.5% | PC-3 prostate 39.2% | SK-MEL-5 melanoma 44.2% | UACC-62 melanoma 46.1% | LOX IMVI melanoma 44.3% | SK-MEL-28 melanoma 59.8%

CC(=O)OCC(=O)[C@@]1(O)[C@H](C)C[C@H]2[C@@H]3C=C(C)C4=Cc5c(cnn5-c5ccc(F)cc5)C[C@]4(C)[C@H]3[C@@H](O)C[C@@]21C
inactive: SNB-19 CNS 25.9% | PC-3 prostate 12%
active: HCT-15 colon -11.1% | HT29 colon -43.4% | SNB-75 CNS 6.75% | U251 CNS 9.65% | SK-MEL-5 melanoma -47.3% | UACC-62 melanoma -9.5% | LOX IMVI melanoma 1.77%

C/C(=N\Nc1ccc(Cl)cn1)c1ccccn1
active: U251 CNS 7.65% | SK-MEL-5 melanoma -61.9% | UACC-62 melanoma -28.3% | LOX IMVI melanoma 1.48%
inactive: HCT-15 colon 15.5% | HT29 colon 16.7% | SNB-75 CNS 31.5% | SNB-19 CNS 21.5% | PC-3 prostate 20.9%

CC(C)(CNC1CCCCC1)OC(=O)c1ccccc1
inactive: HCT-15 colon 97.7% | HT29 colon 95.5% | SNB-75 CNS 105% | SNB-19 CNS 103% | U251 CNS 100% | PC-3 prostate 91.6% | SK-MEL-5 melanoma 97.7% | UACC-62 melanoma 106% | LOX IMVI melanoma 96.7%

O=P(OCCCl)(OCCCl)C(O)c1ccccc1Cl (stereo not drawn)
inactive: HCT-15 colon 99.5% | HT29 colon 101% | SNB-75 CNS 96.7% | SNB-19 CNS 107% | U251 CNS 113% | PC-3 prostate 103% | SK-MEL-5 melanoma 112% | UACC-62 melanoma 106% | LOX IMVI melanoma 104%

O=C1C(Br)=CC2C1C1C3CCC3C2(Br)C12OCCO2 (stereo not drawn)
inactive: HCT-15 colon 19% | SNB-75 CNS 56.3% | SNB-19 CNS 81% | U251 CNS 35.3% | PC-3 prostate 32% | SK-MEL-5 melanoma 67.3% | UACC-62 melanoma 54.9% | SK-MEL-28 melanoma 55.7%
active: HT29 colon 8.84% | LOX IMVI melanoma 8.55%

CC1C(=O)CCCC1=O
inactive: HCT-15 colon 96.6% | HT29 colon 94% | SNB-75 CNS 90.9% | SNB-19 CNS 106% | U251 CNS 108% | PC-3 prostate 108% | SK-MEL-5 melanoma 106% | UACC-62 melanoma 103% | LOX IMVI melanoma 106% | SK-MEL-28 melanoma 105%

COc1cc(NC(C)CCCN)c2nc(C)ccc2c1OC (stereo not drawn)
inactive: HCT-15 colon 106% | HT29 colon 93.2% | SNB-75 CNS 98.7% | SNB-19 CNS 107% | U251 CNS 94.7% | PC-3 prostate 85.9% | SK-MEL-5 melanoma 101% | UACC-62 melanoma 108% | LOX IMVI melanoma 106%

CCOC(=O)NC1=NCC(C)(C)S1
inactive: HCT-15 colon 104% | HT29 colon 91.3% | SNB-75 CNS 91.2% | SNB-19 CNS 98.1% | U251 CNS 101% | PC-3 prostate 93.6% | SK-MEL-5 melanoma 98.3% | UACC-62 melanoma 93.6% | LOX IMVI melanoma 94.4%

CCOC(=O)c1cc(-c2ccc(OC)cc2)[nH]c1NNC(=O)CCOC
inactive: HCT-15 colon 111% | HT29 colon 112% | SNB-75 CNS 106% | SNB-19 CNS 103% | U251 CNS 101% | PC-3 prostate 93.2% | SK-MEL-5 melanoma 99.3% | UACC-62 melanoma 93.6% | LOX IMVI melanoma 94.8%

Clc1ccc(N/N=C(\c2ccccc2)c2ccccn2)nc1
active: U251 CNS 9.27% | SK-MEL-5 melanoma -36% | UACC-62 melanoma -18.3% | LOX IMVI melanoma -1.02%
inactive: HCT-15 colon 17.9% | HT29 colon 19.3% | SNB-75 CNS 25.2% | SNB-19 CNS 24.4% | PC-3 prostate 28.6%

COC(=O)/C(Br)=C/c1c[nH]c2ccc(Br)cc12
inactive: HCT-15 colon 76.8% | HT29 colon 95.3% | SNB-75 CNS 90.1% | SNB-19 CNS 88.7% | U251 CNS 68.5% | PC-3 prostate 70.8% | SK-MEL-5 melanoma 85.1% | UACC-62 melanoma 68%

COc1ccc2cnc(N)c(C#Cc3cc(C(=O)Nc4ccc(CN5CCN(C)CC5)c(C(F)(F)F)c4)cnc3C)c2c1
inactive: HCT-15 colon 43.5% | HT29 colon 13.2% | SNB-19 CNS 80.5% | U251 CNS 17.2% | PC-3 prostate 16% | SK-MEL-5 melanoma 34.6% | UACC-62 melanoma 26.3% | LOX IMVI melanoma 12%
active: SNB-75 CNS -1.84%

Oc1ccc(N=Nc2ccc(N=Nc3ccccc3)cc2)cc1
active: UACC-62 melanoma 1.15% | LOX IMVI melanoma 6.08%
inactive: HCT-15 colon 40.7% | HT29 colon 53.4% | SNB-75 CNS 87.1% | SNB-19 CNS 58.4% | U251 CNS 51.6% | PC-3 prostate 43.1% | SK-MEL-5 melanoma 39.1% | SK-MEL-28 melanoma 54.4%

CC(C)(C)c1cc(C[P+](c2ccc(Cl)cc2)(c2ccc(Cl)cc2)c2ccc(Cl)cc2)cc(C(C)(C)C)c1O
inactive: HCT-15 colon 99.1% | HT29 colon 56.9% | SNB-75 CNS 87.2% | SNB-19 CNS 98% | U251 CNS 85.4% | PC-3 prostate 70% | SK-MEL-5 melanoma 85.8% | UACC-62 melanoma 81.6% | LOX IMVI melanoma 92.6%

Cc1ccc(C(=O)Nc2ccc(CN3CCN(C)CC3)c(C(F)(F)F)c2)cc1C#Cc1cnc(N)c2ccc(F)cc12
active: HCT-15 colon -93.4% | HT29 colon -85% | SNB-75 CNS -70.4% | SNB-19 CNS -99.1% | U251 CNS -89.2% | PC-3 prostate -82.7% | SK-MEL-5 melanoma -96% | UACC-62 melanoma -83.9% | LOX IMVI melanoma -91.4%

O=c1oc2ccc3ccccc3c2cc1-c1ccnc2[nH]c(=S)[nH]c(=O)c12
inactive: HCT-15 colon 105% | HT29 colon 95.3% | SNB-75 CNS 98.9% | SNB-19 CNS 95% | U251 CNS 98.5% | PC-3 prostate 93% | SK-MEL-5 melanoma 97.8% | UACC-62 melanoma 88.2% | LOX IMVI melanoma 93.1%

COc1ccc(CNCCCN2C(=O)c3ccc4c5c(ccc(c35)C2=O)C(=O)N(CCCNCc2ccc(OC)c(OC)c2OC)C4=O)c(OC)c1OC
active: HCT-15 colon -63.7% | HT29 colon -76.4% | SNB-75 CNS -96.8% | SNB-19 CNS -79.5% | U251 CNS -94.2% | PC-3 prostate -71.9% | SK-MEL-5 melanoma -97.9% | UACC-62 melanoma -78.4% | LOX IMVI melanoma -84.7% | SK-MEL-28 melanoma -92.9%

From PubChem BioAssay (NCI)
